The text below walks through data of PubChem BioAssay (NCATS).

“And” between values parts separate entries of the source, which are not always exact repeats. Equal entries are not always repeated. Inconclusive results are not listed. Some compounds were tested as several samples or in several runs, with calls that do not always agree. Values without a mark were called inactive. The source made the active and inactive calls. Calls come from the whole dose curve; as a rule, active = well fitted inhibition curve with a large enough effect; inconclusive = small, poorly fitted or top-dose-only effect; inactive = flat fitted curve, though single readings scatter.

The subject of one assay is ICS. Description: qHTS profiling for inhibitors of Plasmodium falciparum proliferation (AID 504749). Note: potency is the fitted concentration of half-maximal effect. As to conditions: P. falciparum in erythrocytes, SYBR Green DNA, 72 h; series mostly up to 28.7 µM. An outline of the steps: (§1)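 Infected RBCs, 0.3% parasitemia/2.5% Hct final; cpd 72 h, 37 C, 5% CO2; lysis buffer with saponin/triton/SYBR Green I, o/n RT dark; FI 485/535; norm. to artemisinin (0.29 uM) and DMSO.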
For orientation: Quantitative high-throughput screening tests each substance at several concentrations.

A further assay deals with JCK. The assay is described as above. Conditions: P. falciparum in erythrocytes, SYBR Green DNA, 72 h; series mostly up to 28.7 µM. Put shortly:
as §1

For the next assay, the system named is N140. Described as above. As to conditions: P. falciparum in erythrocytes, SYBR Green DNA, 72 h; series mostly up to 28.7 µM. An outline of the steps:
as §1

In another assay the test system is PC49. The description is as above. As to conditions: P. falciparum in erythrocytes, SYBR Green DNA, 72 h; series mostly up to 28.7 µM. An outline of the steps: as §1
The subject of another assay is SC27B. The assay is described as above. Conditions: P. falciparum in erythrocytes, SYBR Green DNA, 72 h; series mostly up to 28.7 µM. Put shortly:
as §1

The test system of a further assay is TAB113. The assay is described as above. As to conditions: P. falciparum in erythrocytes, SYBR Green DNA, 72 h; series mostly up to 28.7 µM. Put shortly:
as §1

Another assay has as its system W2. Described as above. Conditions: P. falciparum in erythrocytes, SYBR Green DNA, 72 h; series mostly up to 28.7 µM. Put shortly: as §1
The subject of assay [1] is CRL-7250. The experiment in a line: Cytotoxic Profiling of Annotated Libraries Using Quantitative High-Throughput Screening (AID 1296008). For max response: % is set by controls: 0 for no effect and ±100 for the full control effect. Note: potency is the fitted concentration of half-maximal effect. Conditions: Five cell lines viability, CellTiter-Glo ATP luminescence, 48-72 h; max response: active compounds read low. An outline of the steps:
(§2)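 Cytotoxicity was measured as CellTiter-Glo ATP luminescence, read after 10 min at room temperature. Compound treatment of the cells lasted 48 or 72 hr at 37 degrees Celsius in a qHTS format.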
Background: ATP-based viability assays read luminescence as a measure of living cells.

A further assay relates to HEK293. The description is as above. As to conditions: Five cell lines viability, CellTiter-Glo ATP luminescence, 48-72 h; max response: active compounds read low. Put shortly: as §2
For another assay, the system named is HaCat. The description is as above. Conditions: Five cell lines viability, CellTiter-Glo ATP luminescence, 48-72 h; max response: active compounds read low. Put shortly: as §2
The next assay relates to KB-3-1. The description is as above. As to conditions: Five cell lines viability, CellTiter-Glo ATP luminescence, 48-72 h; max response: active compounds read low. Put shortly:
as §2

Another assay relates to NIH3T3. The assay is described as above. Conditions: Five cell lines viability, CellTiter-Glo ATP luminescence, 48-72 h; max response: active compounds read low. An outline of the steps: as §2
For assay [2], the system named is CRL-7250. The experiment in a line: qHTS assay to identify novel small-molecules to repurpose for Merkel cell carcinoma treatment (AID 1296009). As to conditions: MCC and control cell lines, CellTiter-Glo viability, 72 h; series mostly up to 44.8 µM. Put shortly:
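72 hr, 37 degree celsius; NPC 8-pt / MIPE 11-pt dose response; compound pinned in DMSO; CellTiter-Glo, 10 min RT, luminescence; normalized to no-cell and DMSO controls.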

Another assay relates to P93_24. Description: qHTS profiling for inhibitors of Plasmodium falciparum proliferation (AID 504749). Note: potency is the fitted concentration of half-maximal effect. Conditions: P. falciparum in erythrocytes, SYBR Green DNA, 72 h; series mostly up to 28.7 µM. An outline of the steps:
as §1

The next assay relates to P94_40. The assay is described as above. Conditions: P. falciparum in erythrocytes, SYBR Green DNA, 72 h; series mostly up to 28.7 µM. Put shortly: as §1
In another assay the test system is PAD. The assay is described as above. Conditions: P. falciparum in erythrocytes, SYBR Green DNA, 72 h; series mostly up to 28.7 µM. Put shortly:
as §1

Another assay relates to PC15. Described as above. Conditions: P. falciparum in erythrocytes, SYBR Green DNA, 72 h; series mostly up to 28.7 µM. Put shortly: as §1
For the next assay, the system named is PC26. The description is as above. Conditions: P. falciparum in erythrocytes, SYBR Green DNA, 72 h; series mostly up to 28.7 µM. Put shortly: as §1
The subject of the next assay is TAB165. The assay is described as above. Conditions: P. falciparum in erythrocytes, SYBR Green DNA, 72 h; series mostly up to 28.7 µM. An outline of the steps:
as §1

For another assay, the system named is TAB109. Described as above. Conditions: P. falciparum in erythrocytes, SYBR Green DNA, 72 h; series mostly up to 28.7 µM. An outline of the steps:
as §1
Note: nearly all actives have a fitted effect of over 60% in size.

In the case of `c1ccc2c(c1)Nc1ccccc1S2`, the Potency with ICS is 12.6 µM (active); in the assay on W2, 3.38 µM (active). Besides, the Potency result in the assay on JCK, in the assay on N140, with PC49, in the assay with SC27B and in the assay on TAB113 was “inactive” in each case. For the same molecule, the outcome with CRL-7250 [1], with HaCat and in the assay with CRL-7250 [2] was inactive. Also, the max response was -4.55% with HEK293; -0.234% in the assay on HaCat; 3% and -4.89% in the assay with KB-3-1; -3.03% and 0.216% with NIH3T3.
In the case of `Cn1c(CCCC(=O)O)nc2cc(N(CCCl)CCCl)ccc21`, the Potency result in the assay with JCK, in the assay on N140, with P93_24, in the assay on P94_40, in the assay with PAD and in the assay on PC15 was “inactive” in each case. The Potency entry with PC26, with PC49, with SC27B, with TAB113 and in the assay on TAB165 was “inactive” each time. The max response with CRL-7250 [1] is 3.94%; in the assay with HaCat it was -5.87% and -9.93%; in the assay on KB-3-1, 3.92% and 3.13%; with NIH3T3, -2.08% and -18.1%. Further, the molecule was called inactive with CRL-7250 [1] and with CRL-7250 [2].
Regarding `CC(C)(C)CC(C)(C)c1ccc(O)cc1`, the Potency entry in the assay with JCK, with N140, with P93_24, in the assay on PAD, in the assay with PC15 and in the assay on PC26 was “inactive” in each case. Moreover, the Potency result in the assay on SC27B, in the assay with TAB109, with TAB113 and in the assay on TAB165 was “inactive” throughout. Also, the Potency with CRL-7250 [1] is 38.6 µM (active). The max response in the assay on CRL-7250 [1] is -2.09%; in the assay on HaCat it was -11.5%; in the assay on KB-3-1 it was 33.4% and 13.2%. The result in the assay with NIH3T3 was inactive.
Turning to `C#CCN(C)[C@H](C)Cc1ccccc1`, the max response with CRL-7250 [1] was -4.73%; in the assay on HEK293 it was -7.43%; in the assay with HaCat, -9.07% and 1.92%; in the assay on KB-3-1 it was 4.15% and -12%; in the assay on NIH3T3, 3.34%. For the same molecule, the outcome in the assay with CRL-7250 [1], in the assay with HEK293, with NIH3T3 and in the assay with CRL-7250 [2] was inactive.
`CC[C@@H](CO)NC(=O)[C@@H]1C=C2c3cccc4c3c(cn4C)C[C@H]2N(C)C1`: the max response in the assay with CRL-7250 [1] was 4.07%; in the assay with HEK293, -25.3%; with KB-3-1, -9.77%; with NIH3T3, 2.49%. Besides, in the assay on HaCat, the call was inactive.
Regarding `Cc1sc2c(c1C)C(c1ccc(Cl)cc1)=N[C@@H](CC(=O)OC(C)(C)C)c1nnc(C)n1-2`, the values for the Potency in the assay with CRL-7250 [1] and in the assay on HEK293 were 0.372 µM (active) and 0.526 µM (active), respectively.
As for `C[C@@H]1[C@@H](C(=O)C[C@H]2O[C@@H]3O[C@]4(C)CC[C@@H]5[C@H](C)CC[C@@H]([C@H]2C)[C@@]35OO4)O[C@@H]2O[C@]3(C)CC[C@H]4[C@H](C)CC[C@@H]1[C@@]24OO3`, the Potency with CRL-7250 [1] is 4.18 µM (active); in the assay on HEK293 it was 0.332 µM (active); with HaCat, 5.26 µM (active).
As for `Clc1ccc(COC(Cn2ccnc2)c2ccc(Cl)cc2Cl)cc1` (stereo unspecified), the Potency is 0.631 µM (active) in the assay with ICS; 8.91 µM (active) with JCK; 1.58 µM (active) with N140; 1.12 µM (active) in the assay on P93_24; 2 µM (active) in the assay on P94_40; 2.51 µM (active) with PAD. The Potency in the assay on PC15 is 2.82 µM (active); in the assay on PC26 it was 1.9 µM (active); with PC49, 8.91 µM (active); in the assay with SC27B it was 2.51 µM (active); with TAB109, 2.51 µM (active); with TAB113, 2.82 µM (active). Moreover, the Potency was 0.708 µM (active) with TAB165 and 1.2 µM (active) in the assay on W2. Further, the max response is 1.02% in the assay on CRL-7250 [1]; -1.16% in the assay with HEK293; -11% with HaCat; -10.4% and -10.7% with KB-3-1. Also, the outcome with CRL-7250 [1] and in the assay on CRL-7250 [2] was inactive.
Turning to `C=C1CC[C@@]2(O)[C@H]3Cc4ccc(O)c5c4[C@@]2(CCN3CC2CC2)[C@H]1O5`, the Potency entry with ICS, with JCK, in the assay on N140, in the assay on P93_24, in the assay with P94_40 and in the assay on PAD was “inactive” each time. Moreover, the Potency result in the assay with PC15, in the assay on PC26, in the assay with PC49, with SC27B, with TAB109 and with TAB113 was “inactive” in each case. Besides, the Potency result with TAB165 was “inactive”. The Potency in the assay with W2 is 6.75 µM (active). Further, the max response with CRL-7250 [1] was 2.77%; in the assay on HEK293 it was -5.09%; in the assay with KB-3-1, 3.52%. Moreover, the molecule was classed as inactive with HaCat and in the assay on NIH3T3.
As to `O=C(O)C(=O)c1cn(Cc2ccccc2)c2ccc(-c3ccc(OC(F)(F)F)cc3)cc12`, the max response in the assay with CRL-7250 [1] was -5.5%; with HaCat, -0.483%; in the assay with NIH3T3, -16.9% and 4.93%. Further, the molecule was called inactive in the assay on CRL-7250 [1], in the assay with HaCat, with KB-3-1 and in the assay with CRL-7250 [2].
Regarding `COc1ccc(C(=O)c2c(C)n(CCN3CCOCC3)c3ccccc23)cc1`, the Potency entry in the assay with JCK, with N140, in the assay with P93_24, in the assay on PAD, in the assay with PC15 and in the assay on PC49 was “inactive” each time. Also, the Potency result in the assay with SC27B, in the assay on TAB109, in the assay with TAB113, with TAB165 and with W2 was “inactive” in each case. The max response in the assay on CRL-7250 [1] is -23.7%; in the assay with HEK293, -9.73%; in the assay with HaCat, -26.9%; in the assay on KB-3-1, 5.69% and 21.2%; in the assay on NIH3T3, -11.5%. Besides, the molecule was classed as inactive with CRL-7250 [1], in the assay on HaCat, with NIH3T3 and in the assay on CRL-7250 [2].
`COC1(CS(=O)c2ccccc2)CCN(CCc2c[nH]c3ccc(F)cc23)CC1` (stereo unspecified): the max response is -22.3% in the assay on CRL-7250 [1]; -11.2% in the assay on HEK293; -21.9% in the assay on HaCat; -9.1% in the assay on KB-3-1; -8% in the assay on NIH3T3.
With `CCN(C(C)=O)c1cccc(-c2ccnc3c(C#N)cnn23)c1`, the Potency entry in the assay with ICS, with JCK, in the assay with N140, with P93_24, in the assay on P94_40 and in the assay on PAD was “inactive” throughout. Also, the Potency entry in the assay on PC15, with PC26, in the assay with PC49, with SC27B, with TAB109 and with TAB113 was “inactive” each time. The Potency result with TAB165 and in the assay with W2 was “inactive” each time. The max response is -2.01% with CRL-7250 [1] and 1.34% with KB-3-1. Further, the outcome in the assay on HEK293, with HaCat and in the assay with NIH3T3 was inactive.
As to `CCCC(C)(COC(N)=O)COC(=O)NC(C)C` (stereo unspecified), the Potency entry in the assay on ICS, in the assay with JCK, in the assay with N140, with P93_24, in the assay on P94_40 and in the assay on PAD was “inactive” in each case. Moreover, the Potency result in the assay with PC15, in the assay with PC26, in the assay on PC49, with SC27B, with TAB109 and in the assay on TAB113 was “inactive” in each case. Also, the Potency entry in the assay with TAB165 and in the assay with W2 was “inactive” in each case. Also, the outcome in the assay on CRL-7250 [1], in the assay with KB-3-1, with NIH3T3 and with CRL-7250 [2] was inactive. Moreover, the max response in the assay on HaCat was -8.86% and 1.84%; in the assay with KB-3-1 it was -16.5%; with NIH3T3 it was -10.4%.
